Hits are enriched below; roughly 3.6% of the tested compounds scored in any of these assays.
TROY signal inh – TROY signaling inhibition | AID 1347056 | inhibition, % at 10 µM | 360,000 compounds, 0.98% hits | Q293 LMP1-TROYcd NF-kB luciferase reporter, 4 h;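 active means compounds whose plate-normalised and pattern-corrected inhibition of the luciferase reporter signal at the single screening dose is 50% or more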
LGR2 antag – blocks bursicon-induced cAMP signaling via Drosophila LGR2; 380,000 compounds, 0.35% hits; inhibition, % at 9.99 µM; HEK293 LGR2, CRE-luciferase, bursicon-stimulated, 4 h;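 active means drop in luminescence signal, shown as inhibition above about 50% in the replicate tests, limit read from the data, passing the limit was not always enough; inconclusive means probably only some replicates passing the limit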;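 further: agonist challenge used bursicon conditioned medium at about half maximal strength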
EBV LMP1 NFkB – inhibitors of Epstein-Barr LMP1-induced NF-kappaB reporter; LMP1-induced NF-kappaB luciferase reporter cells, luminescence; inhibition, % at 12.5 µM; 350,000 compounds, 0.69% hits; AID 504558; in the data active means inhibition above about 41%; inconclusive means no clear call, values can overlap the other calls
HSF-1 act – increases HSF-1 driven luciferase reporter signal; NIH3T3-HGL HSF-1 luciferase reporter, MG132, 8 h; 100% = twice DMSO control signal; 300,000 compounds, 1.7% hits; AID 504408; activation, % at 9 µM;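 active means mean replicate activation of at least 50% with a set share of replicates each reaching 50%; inconclusive means only one of those two conditions met; inactive means mean below 50% and too few replicates reaching it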
HSF1 inh – HSF1 inhibition; NIH3T3-HGL HSE-luciferase, MG132-induced, luminescence 8 h; stronger effect = lower value; activity change, negative = inhibition, % at 7.5 µM (by protocol); 300,000 compounds, 0.77% hits;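 active means more than half of replicate wells show activity change below -50%, luminescence cut by over half; inconclusive means some wells, but at most half, below -50%; inactive means no replicate well below -50%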;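 further: luciferase reports HSF-1 transcriptional activity via heat shock element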
TWEAK Fn14 block – inhibitors of TWEAK-Fn14 interaction signaling. 360,000 compounds, 2% hits. inhibition, % at 10 µM. AID 1159606. TWEAK-stimulated Fn14 reporter cells, luciferase luminescence, 8 h; in the data active means inhibition above about 50%
Each line names hits and unclear results; the compound was inactive in the other large screens.

Oc1ccc2ccccc2c1CN1CCN(c2ccccc2)CC1	HSF-1 act 375 (no result: LGR2 antag)
O=C(O)c1ccc(CN2C(=O)c3cccc4c([N+](=O)[O-])ccc(c34)C2=O)cc1	TROY signal inh 71.0, HSF1 inh -83.5, TWEAK Fn14 block 52.9
Cn1c(/C=C/c2ccccc2)nc2ccccc2c1=O	HSF1 inh -80
C[C@H]1CN([C@@H](C)CO)S(=O)(=O)c2ccc(-c3ccccc3)cc2O[C@@H]1CN(C)C(=O)c1ccccc1F	none (no result: TROY signal inh, EBV LMP1 NFkB, HSF-1 act, HSF1 inh, TWEAK Fn14 block)
COc1ccc(CNC(=O)C(c2ccc(C)o2)N(C(=O)c2csnn2)c2ccc(C(C)C)cc2)cc1 (stereo unspecified)	HSF-1 act 71 (no result: LGR2 antag)
COc1ccc(C)cc1NC(=O)c1ccccc1NS(=O)(=O)c1ccc(Cl)s1	TROY signal inh 58, TWEAK Fn14 block 69
CCCCN1C2CCCC1CC(NC(=O)C1CCCCC1)C2 (stereo unspecified)	EBV LMP1 NFkB 51 (no result: LGR2 antag)
CN(CCOc1ccc(Cl)cc1)C(=O)c1cccc(S(=O)(=O)N2CCN(c3ccccc3)CC2)c1	TWEAK Fn14 block 50 (no result: HSF-1 act, HSF1 inh)
CN(C)c1ccc(-c2nc3cc(N)ccc3o2)cc1	LGR2 antag inconclusive, TWEAK Fn14 block 74
Cc1ccc(S(=O)(=O)N[C@@H]2C=C[C@@H](CC(=O)NCCCN(C)C)O[C@H]2CO)cc1	none (no result: TROY signal inh, EBV LMP1 NFkB, HSF-1 act, HSF1 inh, TWEAK Fn14 block)
COc1cccc(NC(=O)N[C@@H]2CC[C@H](CC(=O)N3CCOCC3)O[C@H]2CO)c1	none (no result: TROY signal inh, EBV LMP1 NFkB, HSF-1 act, HSF1 inh, TWEAK Fn14 block)
CC(=O)N1[C@H](CO)[C@@H](c2ccccc2)C12CN(C(=O)c1ccccc1)C2	none (no result: TROY signal inh, EBV LMP1 NFkB, HSF-1 act, HSF1 inh, TWEAK Fn14 block)
COc1ccc(-c2cn3ccccc3n2)cc1OC	none (no result: LGR2 antag)
CCc1ccc(CN(C)C(=O)c2cc(COc3cccc4cnccc34)on2)cc1	TWEAK Fn14 block 57
CCCN1C[C@@H](C)[C@@H](OC)CN(C)C(=O)c2ccc(NC(=O)c3ccccc3F)cc2OC[C@@H]1C	none (no result: TROY signal inh, EBV LMP1 NFkB, HSF-1 act, HSF1 inh, TWEAK Fn14 block)
CN(C(=O)C1CCC(CNS(=O)(=O)c2cccc3cccnc23)CC1)C1CCCCC1 (stereo unspecified)	none
Cc1c(/C(O)=C2/C(=O)C(=O)N(CCN3CCOCC3)C2c2ccccn2)cnn1-c1ccccc1 (stereo unspecified)	TROY signal inh 85.2, LGR2 antag 79.6, EBV LMP1 NFkB 54.7, HSF1 inh -85.3, TWEAK Fn14 block 91.7
Cc1cc(Cl)ccc1NC(=O)CCC(=O)N/N=C/c1cc([N+](=O)[O-])ccc1O	none
C[C@@H]1CN([C@H](C)CO)C(=O)c2cccc(NS(C)(=O)=O)c2O[C@@H]1CN(C)C(=O)Nc1ccc(F)cc1	none (no result: TROY signal inh, EBV LMP1 NFkB, HSF-1 act, HSF1 inh, TWEAK Fn14 block)
COc1ccc(-c2c(C)nn3c(-c4ccccc4)cc(C)nc23)cc1	none
C=C1C(=O)[C@]23C[C@H]1CC[C@H]2[C@]1(C)[C@@H](O)CC[C@@](C)(C(=O)O)[C@H]1C[C@@H]3O	none (no result: EBV LMP1 NFkB, HSF-1 act, HSF1 inh)
CNC[C@@H]1OCCCC[C@H](C)Oc2ccc(N(C)C)cc2C(=O)N([C@H](C)CO)C[C@@H]1C	none (no result: TROY signal inh, EBV LMP1 NFkB, HSF-1 act, HSF1 inh, TWEAK Fn14 block)
N#Cc1cccn1-c1nccs1	HSF1 inh -86
CC(Oc1ccccc1)C(=O)Nc1nc(-c2ccncc2)cs1 (stereo unspecified)	none (no result: HSF-1 act, HSF1 inh)
COc1cc(/C=C2\SC(N)=NC2=O)ccc1O	LGR2 antag inconclusive, TWEAK Fn14 block 100
O=C(c1ccc(F)cc1)c1ccc(N2CCCCC2)cc1	HSF-1 act 64
N/C(=N\OC(=O)c1cccc(F)c1)c1ccccc1	none
CCC1=[N+](CC(=O)c2ccc(C)cc2)CCn2c(C)ccc21	none
CCCCn1cnc2c(oc3nc4c(cc32)CCCC4)c1=O	HSF-1 act 53
C=C1CCC[C@]2(C)C[C@H]3OC(=O)C(CNCCN(CC)CC)[C@H]3CC12 (stereo partly specified)	HSF-1 act 61.0
COc1ccc(C(=O)C2CCCN(S(=O)(=O)c3ccccc3F)C2)c(C)c1 (stereo unspecified)	HSF1 inh -77.3
COc1ccccc1/C=C/c1nc2ccccc2c(=O)o1	none
COc1ccc(C=CC(=O)c2ccc([N+](=O)[O-])cc2)cc1	none (no result: HSF-1 act, HSF1 inh)
Cc1nc2cc(-c3ccc(Cl)cc3)nn2c(C)c1CCC(=O)NC(C)c1ccc2c(c1)OCCO2 (stereo unspecified)	TWEAK Fn14 block 56
COc1ccc(NS(=O)(=O)c2cc(NC(=O)c3nn(C)c(=O)c4ccccc34)ccc2OC)cc1	TWEAK Fn14 block 53
COC(=O)C1CCN(C(c2ccc(OC)c(OC)c2)c2sc3nc(C)nn3c2O)CC1 (stereo unspecified)	none
CCOC(=O)C1=NN(C(=O)Cc2ccccc2)C(O)(c2ccc(Cl)cc2)C1 (stereo unspecified)	none
COc1ccc(-c2nc3c(-c4ccccc4)cnn3cc2C)cc1F	none
COc1cc(C2NC(=O)NC(C)=C2C(=O)OC2CCCCC2)cc(Cl)c1O (stereo unspecified)	HSF-1 act 62
COc1ccc(Cl)cc1C(=O)NCC(=O)OCc1ccccc1	HSF1 inh -52
O=C(CCN1CCOCC1)c1ccc(N2CCCCC2)cc1	TWEAK Fn14 block 55 (no result: HSF-1 act, HSF1 inh)
CN(C)S(=O)(=O)c1ccc(C(=O)NCC2CC2(Cl)Cl)cc1 (stereo unspecified)	EBV LMP1 NFkB 43
O=C(Nc1nc2cc(Cl)ccc2s1)C1CCCN(S(=O)(=O)c2cccc3cccnc23)C1 (stereo unspecified)	TWEAK Fn14 block 84 (no result: LGR2 antag)
O=C(COc1ccc(F)cc1Br)N1CCc2ccccc21	HSF-1 act 80 (no result: LGR2 antag)
C[C@@H]1CN([C@H](C)CO)C(=O)c2cc(NC(=O)Nc3cccc4ccccc34)ccc2O[C@@H]1CN(C)C(=O)Nc1ccc(F)cc1	none (no result: TROY signal inh, EBV LMP1 NFkB, HSF-1 act, HSF1 inh, TWEAK Fn14 block)
Cc1ccc(-c2csc3ncnc(SCC(=O)Nc4nnc(C)s4)c23)cc1	none (no result: LGR2 antag)
COc1ccccc1-n1cnc2cc(NCc3ccccn3)ccc21	TROY signal inh 56, TWEAK Fn14 block 52 (no result: LGR2 antag)
COCCCNC(=O)C1CCC(=O)N1Cc1ccccc1Cl (stereo unspecified)	TWEAK Fn14 block 85.4 (no result: TROY signal inh)

Bioassay records deposited in PubChem BioAssay by several laboratories.
